This is part of a sample that, as a whole, favours compounds with a hit. Of some 79,000 tested, about 15% had one in any assay. Active and inactive are the calls of the source. Rule as the data show it: active = growth inhibition above about 70%; inactive = the rest.

The first assay can be described thus: NCI Yeast Anticancer Drug Screen. Data for the cln2 rad14 strain (AID 165).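 Also: 0% = growth equal to vehicle treated cultures.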 The conditions noted are these: S. cerevisiae cln2 rad14 strain, at 5.0 µM (retest, dose inferred, filed as 0.5), hits give high values. The procedure, abridged: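 Growth of compound-exposed yeast (cln2 rad14 genotype) measured and expressed as inhibition relative to vehicle.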
In the case of `O=[n+]1c2c(n([O-])c3ccc4ccccc4c31)-c1cccc3cccc-2c13`, the growth inhibition was 3% (inactive).
Take `COc1ccc(C(=O)Cc2ccc(Cl)cc2)cc1OC`: the growth inhibition was 9% (inactive).
Regarding `CCN(CC)CCC(=O)c1ccc(Oc2ccc(C)cc2)cc1`, the growth inhibition is 15% (inactive).
In the case of `BrC(Br)=C1C(=C(Br)Br)C(Br)C1Br` (stereo not given), the growth inhibition was 19% (inactive).
As for `O=C(O)C(Cc1cc(I)c(O)c(I)c1)c1ccccc1` (stereo not given), the growth inhibition was -5% (inactive).
Consider `CC1(C)OC2C(COC(c3ccccc3)(c3ccccc3)c3ccccc3)OC(n3ccc(=O)[nH]c3=O)C2O1` (stereo not given), for which the growth inhibition was 28% (inactive).
Take `Clc1ccc(C2=CCN3CC=C(c4ccc(Cl)cc4)C23)cc1`: the growth inhibition is 13% (inactive).
The same measure, in the same setting: under `Nc1ccc([N+](=O)[O-])cc1Nc1c2ccccc2nc2ccccc12` stands -1% (inactive); under `COc1c2c3c(ccnc3c3ccccc13)C(=O)N2C`, -3% (inactive).
Take `O=C1/C(=C/c2ccc([N+](=O)[O-])cc2)CNC/C1=C\c1ccc([N+](=O)[O-])cc1`: the growth inhibition is 73% (active).
Still for that read-out and setting: under `Clc1ccc(-c2nnn3ccccc23)cc1` stands 4% (inactive); under `O=Cc1ccc([N+](=O)[O-])o1`, -1% (inactive); under `CN(C)Cc1cc(C(C)(C)C)cc(C2CCCCC2)c1O`, -4% (inactive).
Regarding `COc1ccc2c(c1)CN([C@@H](C)[C@H]1CC[C@H]3[C@@H]4CC[C@H]5C[C@@H](O)CC[C@]5(C)[C@H]4CC[C@]13C)CO2`, the growth inhibition is 95% (active).
For `FC(F)(F)c1ccc(NC(=S)SCc2ccc3c(c2)OCO3)cc1`, the growth inhibition is -11% (inactive).
Regarding `Nc1cc(F)c2c(c1F)C(=O)c1cc(F)ccc1-2`, the growth inhibition was 4% (inactive).
Same read-out and setting: under `CC12CCCCC1CCC(Br)C2=O` (stereo not given) stands -50% (inactive).
As to `CC(C)c1cc(O)c(C(C)(C)C)cc1Cl`, the growth inhibition is 4% (inactive).
Still for that read-out and setting: the same measure for `CCCOC(=O)CCCC(=O)N(CC)CC`: -5% (inactive); for `CCOC(=O)c1cc(Cc2ccccc2)c(=O)n(C)c1-c1ccccc1`: 7% (inactive).
On to `COS(=O)c1cc(Cl)cc(Cl)c1OC(=O)CSSCC(=O)Oc1c(Cl)cc(Cl)cc1S(=O)OC` (stereo not given), for which the growth inhibition was 60% (inactive).
On the same count and under the same terms, the same measure for `ICCCCSc1cc(-c2ccccc2)[o+]c2ccccc12`: 1% (inactive); for `Nc1cc(Cl)c2c(c1)Cc1ccccc1-2`: -7% (inactive); for `Cc1ccc(S(=O)(=O)NCCSSCCNS(=O)(=O)c2ccc(C)cc2)cc1`: -6% (inactive).
Regarding `OC(Cc1cccnc1)(c1ccccc1)c1ccc(Cl)cc1` (stereo not given), the growth inhibition was -1% (inactive).
The same measure, in the same setting: the same measure for `Cc1ccc(C2=CC(=O)/C(=C\C(=O)c3ccc(Cl)cc3)O2)cc1`: 38% (inactive).
On the same count and under the same terms, the same measure for `O=C(Nc1ncnc2c1ncn2C1CC(O)C(CO)O1)c1ccccc1` (stereo not given): -6% (inactive); for `O=C1CSC(=S)N1c1ccc(F)cc1F`: -3% (inactive).
Turning to `CCCOC(=O)C(Br)C(Br)C(=O)OCCC` (stereo not given), the growth inhibition was 59% (inactive).
As for `c1ccc2nc3[nH]c4ccccc4c3cc2c1`, the growth inhibition was 22% (inactive).
For the molecule `O=S(=O)(c1ccc(NC(=S)NCc2ccncc2)cc1)N1CCCCC1`, the growth inhibition is 2% (inactive).
On to `Nc1ccccc1Sc1ccccc1`, for which the growth inhibition is 29% (inactive).
With `CCC(Cl)COP(=O)(OCC(Cl)CC)OC(c1ccc(Cl)c(Cl)c1)P(=O)(OCC(Cl)CC)OCC(Cl)CC` (stereo not given), the growth inhibition was -10% (inactive).
Take `O=C(O)/C=C\c1cc2ccccc2c2ccccc12`: the growth inhibition was 11% (inactive).
In the case of `COC(=O)C1C2CC3c4[nH]c5cc(OC)c(Br)cc5c4CCN3CC2CC(OC(=O)c2cc(OC)c(OC)c(OC)c2)C1OC` (stereo not given), the growth inhibition was 8% (inactive).
On the same count and under the same terms, under `Cc1c2ccnc(-c3ccc(F)cc3)c2cc2c1[nH]c1ccccc12` stands 7% (inactive).
On the same count and under the same terms, under `COc1cc2cc[n+]3c4ccc([N+](=O)[O-])cc4ccc3c2cc1OC` stands 31% (inactive).
In the case of `CCCCCCCCC1N(C)CCCN1C`, the growth inhibition is -56% (inactive).
In the case of `CC1(C)OC2C(COC(c3ccccc3)(c3ccccc3)c3ccccc3)OC(n3cnc4c(=O)[nH]cnc43)C2O1` (stereo not given), the growth inhibition is 19% (inactive).
Take `COc1cccc2c1C(=O)c1c(O)c3c(c(O)c1C2=O)C[C@@](O)(C(=O)CO)C[C@@H]3OC1CC(N(C)C)C(O)C(C)O1` (stereo not given in full): the growth inhibition is 96% (active).

Still in this assay, the particulars now being: S. cerevisiae cln2 rad14 strain, at 50.0 µM (retest, dose inferred, filed as 5.0), hits give high values.
In the case of `O=[n+]1c2c(n([O-])c3ccc4ccccc4c31)-c1cccc3cccc-2c13`, the growth inhibition is -7% (inactive).
As to `COc1ccc(C(=O)Cc2ccc(Cl)cc2)cc1OC`, the growth inhibition was -3% (inactive).
The same measure, in the same setting: the same measure for `CCN(CC)CCC(=O)c1ccc(Oc2ccc(C)cc2)cc1`: 93% (active).
Same read-out and setting: the same measure for `BrC(Br)=C1C(=C(Br)Br)C(Br)C1Br` (stereo not given): 53% (inactive).
Same read-out and setting: under `O=C(O)C(Cc1cc(I)c(O)c(I)c1)c1ccccc1` (stereo not given) stands 41% (inactive).
In the case of `CC1(C)OC2C(COC(c3ccccc3)(c3ccccc3)c3ccccc3)OC(n3ccc(=O)[nH]c3=O)C2O1` (stereo not given), the growth inhibition is 75% (active).
Same read-out and setting: under `Clc1ccc(C2=CCN3CC=C(c4ccc(Cl)cc4)C23)cc1` stands 5% (inactive); under `Nc1ccc([N+](=O)[O-])cc1Nc1c2ccccc2nc2ccccc12`, 34% (inactive).
The same measure, in the same setting: under `COc1c2c3c(ccnc3c3ccccc13)C(=O)N2C` stands 52% (inactive); under `O=C1/C(=C/c2ccc([N+](=O)[O-])cc2)CNC/C1=C\c1ccc([N+](=O)[O-])cc1`, 97% (active).
On the same count and under the same terms, the same measure for `Clc1ccc(-c2nnn3ccccc23)cc1`: 10% (inactive).
In the case of `O=Cc1ccc([N+](=O)[O-])o1`, the growth inhibition is 85% (active).
Same read-out and setting: the same measure for `CN(C)Cc1cc(C(C)(C)C)cc(C2CCCCC2)c1O`: 8% (inactive).
On the same count and under the same terms, the same measure for `COc1ccc2c(c1)CN([C@@H](C)[C@H]1CC[C@H]3[C@@H]4CC[C@H]5C[C@@H](O)CC[C@]5(C)[C@H]4CC[C@]13C)CO2`: 99% (active); for `FC(F)(F)c1ccc(NC(=S)SCc2ccc3c(c2)OCO3)cc1`: -15% (inactive).
Same read-out and setting: the same measure for `Nc1cc(F)c2c(c1F)C(=O)c1cc(F)ccc1-2`: 41% (inactive); for `CC12CCCCC1CCC(Br)C2=O` (stereo not given): -35% (inactive); for `CC(C)c1cc(O)c(C(C)(C)C)cc1Cl`: 45% (inactive).
For the molecule `CCCOC(=O)CCCC(=O)N(CC)CC`, the growth inhibition was 0% (inactive).
The same measure, in the same setting: the same measure for `CCOC(=O)c1cc(Cc2ccccc2)c(=O)n(C)c1-c1ccccc1`: 46% (inactive); for `COS(=O)c1cc(Cl)cc(Cl)c1OC(=O)CSSCC(=O)Oc1c(Cl)cc(Cl)cc1S(=O)OC` (stereo not given): 98% (active).
Take `ICCCCSc1cc(-c2ccccc2)[o+]c2ccccc12`: the growth inhibition was 49% (inactive).
`Nc1cc(Cl)c2c(c1)Cc1ccccc1-2`: the growth inhibition is 94% (active).
As for `Cc1ccc(S(=O)(=O)NCCSSCCNS(=O)(=O)c2ccc(C)cc2)cc1`, the growth inhibition was 96% (active).
For the molecule `OC(Cc1cccnc1)(c1ccccc1)c1ccc(Cl)cc1` (stereo not given), the growth inhibition is 64% (inactive).
On the same count and under the same terms, under `Cc1ccc(C2=CC(=O)/C(=C\C(=O)c3ccc(Cl)cc3)O2)cc1` stands 38% (inactive); under `O=C(Nc1ncnc2c1ncn2C1CC(O)C(CO)O1)c1ccccc1` (stereo not given), -2% (inactive).
Same read-out and setting: under `O=C1CSC(=S)N1c1ccc(F)cc1F` stands 16% (inactive); under `CCCOC(=O)C(Br)C(Br)C(=O)OCCC` (stereo not given), 101% (active); under `c1ccc2nc3[nH]c4ccccc4c3cc2c1`, 39% (inactive).
`O=S(=O)(c1ccc(NC(=S)NCc2ccncc2)cc1)N1CCCCC1`: the growth inhibition is 16% (inactive).
Same read-out and setting: the same measure for `Nc1ccccc1Sc1ccccc1`: 47% (inactive); for `CCC(Cl)COP(=O)(OCC(Cl)CC)OC(c1ccc(Cl)c(Cl)c1)P(=O)(OCC(Cl)CC)OCC(Cl)CC` (stereo not given): 1% (inactive); for `O=C(O)/C=C\c1cc2ccccc2c2ccccc12`: 99% (active).
Same read-out and setting: under `COC(=O)C1C2CC3c4[nH]c5cc(OC)c(Br)cc5c4CCN3CC2CC(OC(=O)c2cc(OC)c(OC)c(OC)c2)C1OC` (stereo not given) stands 86% (active).
As for `Cc1c2ccnc(-c3ccc(F)cc3)c2cc2c1[nH]c1ccccc12`, the growth inhibition was 17% (inactive).
On the same count and under the same terms, under `COc1cc2cc[n+]3c4ccc([N+](=O)[O-])cc4ccc3c2cc1OC` stands 71% (active); under `CCCCCCCCC1N(C)CCCN1C`, 98% (active); under `CC1(C)OC2C(COC(c3ccccc3)(c3ccccc3)c3ccccc3)OC(n3cnc4c(=O)[nH]cnc43)C2O1` (stereo not given), 97% (active).
As to `COc1cccc2c1C(=O)c1c(O)c3c(c(O)c1C2=O)C[C@@](O)(C(=O)CO)C[C@@H]3OC1CC(N(C)C)C(O)C(C)O1` (stereo not given in full), the growth inhibition was 95% (active).
